Compound in the assay: C#CCNC(=O)CCSSCCC(=O)NCCc1ccc(C=O)c(C=O)c1
Put plainly: lysine labeling ratio R10:1 (500 µM / 50 µM probe), SILAC-ABPP in living cells; higher = lower intrinsic lysine reactivity toward the probe, active = 2 or less. Conditions: HeLa; probe concentrations 500 vs 50 µM. In short, it runs like this:
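R, given per lysine, is the filtered median high-probe/low-probe MS1 peptide ratio, with the median then taken across forward and reverse replicates. Cells were living SILAC light and heavy HeLa cells in PBS at room temperature, labelled with 50 µM or 500 µM of an alkyne-tagged, disulfide-linked lysine probe. The ceiling applied is 20.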
UniProt Q13813, sequence (Q13813 whole entry): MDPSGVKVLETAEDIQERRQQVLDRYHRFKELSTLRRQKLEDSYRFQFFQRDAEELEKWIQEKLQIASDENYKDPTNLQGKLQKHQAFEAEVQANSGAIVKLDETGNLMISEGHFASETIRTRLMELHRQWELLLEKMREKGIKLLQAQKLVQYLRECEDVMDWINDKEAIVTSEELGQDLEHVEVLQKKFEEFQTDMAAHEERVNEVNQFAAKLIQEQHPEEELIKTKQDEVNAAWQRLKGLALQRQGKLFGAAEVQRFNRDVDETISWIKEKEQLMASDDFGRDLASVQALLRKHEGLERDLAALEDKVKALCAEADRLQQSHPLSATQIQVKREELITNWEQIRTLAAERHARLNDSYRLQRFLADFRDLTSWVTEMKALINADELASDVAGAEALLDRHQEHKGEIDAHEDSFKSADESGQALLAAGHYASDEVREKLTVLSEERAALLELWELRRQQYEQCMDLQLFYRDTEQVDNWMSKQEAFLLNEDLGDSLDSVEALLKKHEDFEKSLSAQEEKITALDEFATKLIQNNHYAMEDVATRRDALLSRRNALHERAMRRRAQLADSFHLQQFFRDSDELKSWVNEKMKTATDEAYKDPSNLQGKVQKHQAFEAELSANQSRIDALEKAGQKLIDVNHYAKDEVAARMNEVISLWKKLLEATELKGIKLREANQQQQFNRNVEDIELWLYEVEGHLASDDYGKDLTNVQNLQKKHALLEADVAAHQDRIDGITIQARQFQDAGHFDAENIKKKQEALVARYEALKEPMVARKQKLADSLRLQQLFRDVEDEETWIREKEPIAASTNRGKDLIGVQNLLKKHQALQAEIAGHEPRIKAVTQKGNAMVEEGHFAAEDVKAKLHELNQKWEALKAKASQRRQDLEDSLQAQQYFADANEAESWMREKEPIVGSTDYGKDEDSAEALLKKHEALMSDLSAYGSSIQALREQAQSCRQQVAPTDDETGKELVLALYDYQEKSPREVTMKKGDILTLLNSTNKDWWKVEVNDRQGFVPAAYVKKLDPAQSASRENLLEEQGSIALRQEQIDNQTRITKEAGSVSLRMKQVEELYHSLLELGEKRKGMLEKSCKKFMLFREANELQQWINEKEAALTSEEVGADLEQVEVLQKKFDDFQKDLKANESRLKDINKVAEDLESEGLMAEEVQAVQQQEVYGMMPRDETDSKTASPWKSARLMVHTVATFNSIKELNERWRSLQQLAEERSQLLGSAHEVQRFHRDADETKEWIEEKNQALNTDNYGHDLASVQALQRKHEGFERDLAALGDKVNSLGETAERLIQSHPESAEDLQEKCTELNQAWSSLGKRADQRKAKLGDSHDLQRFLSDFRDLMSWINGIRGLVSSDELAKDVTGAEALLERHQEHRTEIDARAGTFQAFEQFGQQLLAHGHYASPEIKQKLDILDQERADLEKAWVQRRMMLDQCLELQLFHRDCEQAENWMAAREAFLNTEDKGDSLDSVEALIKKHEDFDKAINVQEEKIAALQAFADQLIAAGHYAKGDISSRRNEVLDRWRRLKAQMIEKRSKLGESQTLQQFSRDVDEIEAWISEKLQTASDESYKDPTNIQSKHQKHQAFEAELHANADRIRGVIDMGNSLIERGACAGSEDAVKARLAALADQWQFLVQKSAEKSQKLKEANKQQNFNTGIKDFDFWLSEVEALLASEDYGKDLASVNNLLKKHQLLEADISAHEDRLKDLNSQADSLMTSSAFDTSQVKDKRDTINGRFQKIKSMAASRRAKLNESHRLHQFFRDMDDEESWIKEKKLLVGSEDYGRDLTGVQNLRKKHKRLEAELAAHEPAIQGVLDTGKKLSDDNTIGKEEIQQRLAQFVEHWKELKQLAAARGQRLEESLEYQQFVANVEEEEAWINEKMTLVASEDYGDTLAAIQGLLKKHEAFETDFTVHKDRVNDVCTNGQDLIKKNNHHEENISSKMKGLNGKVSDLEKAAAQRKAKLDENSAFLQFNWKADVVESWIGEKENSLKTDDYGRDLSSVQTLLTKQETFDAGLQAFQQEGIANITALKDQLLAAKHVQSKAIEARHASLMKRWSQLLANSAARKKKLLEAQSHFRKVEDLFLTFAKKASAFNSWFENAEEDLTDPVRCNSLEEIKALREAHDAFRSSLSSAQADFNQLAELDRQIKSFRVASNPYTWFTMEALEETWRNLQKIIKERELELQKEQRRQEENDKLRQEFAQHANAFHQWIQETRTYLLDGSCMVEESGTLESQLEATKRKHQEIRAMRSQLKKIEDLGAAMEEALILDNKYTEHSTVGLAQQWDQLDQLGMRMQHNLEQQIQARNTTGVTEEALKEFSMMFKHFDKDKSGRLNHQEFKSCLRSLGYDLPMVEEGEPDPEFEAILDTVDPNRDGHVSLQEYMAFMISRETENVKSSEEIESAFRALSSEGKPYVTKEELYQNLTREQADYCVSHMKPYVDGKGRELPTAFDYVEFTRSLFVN
UniProt Q14574, sequence (Q14574 whole entry): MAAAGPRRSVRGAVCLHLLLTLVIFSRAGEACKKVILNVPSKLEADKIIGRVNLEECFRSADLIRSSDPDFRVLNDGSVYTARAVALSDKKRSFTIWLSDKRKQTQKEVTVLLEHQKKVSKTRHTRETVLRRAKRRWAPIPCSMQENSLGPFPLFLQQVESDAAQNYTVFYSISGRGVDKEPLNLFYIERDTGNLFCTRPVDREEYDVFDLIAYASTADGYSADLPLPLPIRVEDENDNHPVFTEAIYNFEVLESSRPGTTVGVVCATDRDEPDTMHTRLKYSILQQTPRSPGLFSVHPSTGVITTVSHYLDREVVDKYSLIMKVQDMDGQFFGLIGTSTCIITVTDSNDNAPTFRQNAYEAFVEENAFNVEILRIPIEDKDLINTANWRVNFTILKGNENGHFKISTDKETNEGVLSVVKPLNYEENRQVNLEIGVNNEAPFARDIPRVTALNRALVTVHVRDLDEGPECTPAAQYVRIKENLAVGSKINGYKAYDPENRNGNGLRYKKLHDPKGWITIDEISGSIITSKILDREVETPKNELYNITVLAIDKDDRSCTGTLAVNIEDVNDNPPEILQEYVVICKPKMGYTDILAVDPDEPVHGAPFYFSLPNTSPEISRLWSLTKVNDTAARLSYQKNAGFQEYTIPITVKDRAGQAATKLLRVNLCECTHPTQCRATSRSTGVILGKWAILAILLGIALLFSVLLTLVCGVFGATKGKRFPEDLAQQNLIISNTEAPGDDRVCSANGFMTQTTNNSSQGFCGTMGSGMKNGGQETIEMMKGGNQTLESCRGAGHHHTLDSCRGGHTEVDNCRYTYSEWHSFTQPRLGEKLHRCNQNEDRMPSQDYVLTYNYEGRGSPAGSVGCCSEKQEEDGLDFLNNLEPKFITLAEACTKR
UniProt P12956, sequence (P12956 whole entry): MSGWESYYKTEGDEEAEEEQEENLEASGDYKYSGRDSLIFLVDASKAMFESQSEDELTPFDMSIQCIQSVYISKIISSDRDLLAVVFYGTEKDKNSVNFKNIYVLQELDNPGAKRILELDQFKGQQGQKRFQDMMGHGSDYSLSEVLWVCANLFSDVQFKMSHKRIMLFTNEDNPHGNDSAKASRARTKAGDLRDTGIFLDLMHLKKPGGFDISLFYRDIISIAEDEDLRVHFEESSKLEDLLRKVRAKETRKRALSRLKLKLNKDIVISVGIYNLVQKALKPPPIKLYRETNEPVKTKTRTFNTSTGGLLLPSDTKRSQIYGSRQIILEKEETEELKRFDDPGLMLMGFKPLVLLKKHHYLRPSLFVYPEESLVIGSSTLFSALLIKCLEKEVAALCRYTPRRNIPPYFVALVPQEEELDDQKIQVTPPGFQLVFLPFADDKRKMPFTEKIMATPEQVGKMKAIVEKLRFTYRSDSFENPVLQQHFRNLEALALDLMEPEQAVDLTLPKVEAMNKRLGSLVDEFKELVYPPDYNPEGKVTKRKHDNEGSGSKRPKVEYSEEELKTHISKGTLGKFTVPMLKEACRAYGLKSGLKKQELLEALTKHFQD
UniProt Q99460, sequence (Q99460 whole entry): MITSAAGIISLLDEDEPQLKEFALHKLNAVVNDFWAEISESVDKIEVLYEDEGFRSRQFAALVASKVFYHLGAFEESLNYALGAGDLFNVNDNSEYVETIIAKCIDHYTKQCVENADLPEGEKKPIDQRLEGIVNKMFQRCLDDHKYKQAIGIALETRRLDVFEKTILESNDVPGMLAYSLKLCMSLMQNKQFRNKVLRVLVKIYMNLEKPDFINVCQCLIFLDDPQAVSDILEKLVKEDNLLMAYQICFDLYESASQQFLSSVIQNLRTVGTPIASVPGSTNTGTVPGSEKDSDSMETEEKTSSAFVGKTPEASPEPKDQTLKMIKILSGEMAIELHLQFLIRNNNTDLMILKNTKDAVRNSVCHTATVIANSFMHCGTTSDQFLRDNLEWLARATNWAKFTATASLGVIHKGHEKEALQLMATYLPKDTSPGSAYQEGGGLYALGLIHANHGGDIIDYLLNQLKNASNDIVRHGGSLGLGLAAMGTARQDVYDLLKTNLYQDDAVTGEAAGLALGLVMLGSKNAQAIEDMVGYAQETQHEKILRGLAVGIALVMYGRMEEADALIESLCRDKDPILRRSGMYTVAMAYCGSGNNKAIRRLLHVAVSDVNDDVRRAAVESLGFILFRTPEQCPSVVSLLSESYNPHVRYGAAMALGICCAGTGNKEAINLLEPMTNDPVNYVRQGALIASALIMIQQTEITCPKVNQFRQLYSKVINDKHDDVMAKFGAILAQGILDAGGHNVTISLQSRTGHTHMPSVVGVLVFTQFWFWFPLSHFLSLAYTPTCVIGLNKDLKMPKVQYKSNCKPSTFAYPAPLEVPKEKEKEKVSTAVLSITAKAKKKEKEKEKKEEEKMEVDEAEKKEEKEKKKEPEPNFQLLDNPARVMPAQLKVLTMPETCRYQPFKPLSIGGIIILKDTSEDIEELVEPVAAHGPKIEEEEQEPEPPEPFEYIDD
UniProt O00264, sequence (O00264 whole entry): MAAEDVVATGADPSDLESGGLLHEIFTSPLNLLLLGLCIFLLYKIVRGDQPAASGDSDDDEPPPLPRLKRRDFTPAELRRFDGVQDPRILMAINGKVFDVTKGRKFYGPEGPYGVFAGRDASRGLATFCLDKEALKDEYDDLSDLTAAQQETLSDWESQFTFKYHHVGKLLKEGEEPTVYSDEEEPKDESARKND
For “COPA (lysine site: K480) (UniProt P53621)”, the “lysine labeling ratio R10:1” value was 4.64 (inactive).
For UniProt Q14574 (lysine site: K180) the value was 1.97 (active); for “HSP90B1 (lysine site: K633) (UniProt P14625)”, 3.03 (inactive); for “SERBP1 (lysine site: K76) (UniProt Q8NC51)”, 1.17 (active).
Turning to “CDCP1 (lysine site: K454) (UniProt Q9H5V8)”, the “lysine labeling ratio R10:1” value was 1.89 (active).
Then “ITGA3 (lysine site: K895) (UniProt P26006)”, with 2.18 (inactive); and “XRCC6 (lysine site: K516) (UniProt P12956)”, with 0.712 (active); and “C3 (lysine site: K1546) (UniProt P01024)”, with 4.18 (inactive).
Turning to “HEG1 (lysine site: K1073) (UniProt Q9ULI3)”, the “lysine labeling ratio R10:1” value is 3.38 (inactive).
Then “ANXA1 (lysine site: K185) (UniProt P04083)”, with 3.58 (inactive); and “CDH2 (lysine site: K189) (UniProt P19022)”, with 4.45 (inactive).
Then “PTBP1 (lysine site: K428) (UniProt P26599)”, with 3.97 (inactive); and “NUMA1 (lysine site: K1625) (UniProt Q14980)”, with 3.65 (inactive); and UniProt Q8WXI7 (lysine site: K12605), with 3.8 (inactive).
For the target “CKAP4 (lysine site: K388) (UniProt Q07065)”, the “lysine labeling ratio R10:1” value was 2.6 (inactive).
With “PSMD1 (lysine site: K890) (UniProt Q99460)”, the “lysine labeling ratio R10:1” value was 1.11 (active).
Turning to “SPTAN1 (lysine site: K1784) (UniProt Q13813)”, the “lysine labeling ratio R10:1” value was 1.22 (active).
As for “RPS27A (lysine site: K113) (UniProt P62979)”, the “lysine labeling ratio R10:1” value is 1.38 (active).
Then UniProt P04626 (lysine site: K200), with 6.23 (inactive); and “APP (lysine site: K522) (UniProt P05067)”, with 5.65 (inactive); and “CCT2 (lysine site: K250) (UniProt P78371)”, with 1.5 (active).
In the case of “CDH13 (lysine site: K74) (UniProt P55290)”, the “lysine labeling ratio R10:1” value is 5.06 (inactive).
In the case of “VIM (lysine site: K188) (UniProt P08670)”, the “lysine labeling ratio R10:1” value is 11.1 (inactive).
Turning to “PGRMC1 (lysine site: K102) (UniProt O00264)”, the “lysine labeling ratio R10:1” value is 5.04 (inactive).
For the target “GSN (lysine site: K245) (UniProt P06396)”, the “lysine labeling ratio R10:1” value is 4.08 (inactive).
Regarding “S100A10 (lysine site: K57) (UniProt P60903)”, the “lysine labeling ratio R10:1” value is 2.66 (inactive).
For “H2AFY (lysine site: K18) (UniProt O75367)” the value was 3.07 (inactive).
For “FN1 (lysine site: K1050) (UniProt P02751)”, the “lysine labeling ratio R10:1” value was 1.47 (active).
Then “FKBP4 (lysine site: K274) (UniProt Q02790)”, with 2.78 (inactive); and “HNRNPM (lysine site: K651) (UniProt P52272)”, with 2.28 (inactive); and “S100A4 (lysine site: K57) (UniProt P26447)”, with 3.85 (inactive).
For “SPTAN1 (lysine site: K2000) (UniProt Q13813)” the value was 0.553 (active).
In the case of UniProt P60842 (lysine site: K238), the “lysine labeling ratio R10:1” value was 1.54 (active).
Take UniProt Q14696 (lysine site: K222): the “lysine labeling ratio R10:1” value was 3.35 (inactive).
Regarding “IGF1R (lysine site: K709) (UniProt P08069)”, the “lysine labeling ratio R10:1” value was 4.79 (inactive).
Regarding “PDIA4 (lysine site: K366) (UniProt P13667)”, the “lysine labeling ratio R10:1” value is 1.22 (active).
For “L1CAM (lysine site: K119) (UniProt P32004)” the value was 3.56 (inactive).
On to “TLN1 (lysine site: K147) (UniProt Q9Y490)”, for which the “lysine labeling ratio R10:1” value is 1.5 (active).
For “IQGAP1 (lysine site: K274) (UniProt P46940)” the value was 3.87 (inactive).
With UniProt Q15149 (lysine site: K2318), the “lysine labeling ratio R10:1” value was 4.26 (inactive).

For the origin of these results see the supplement of paper PMC11001985.
